The values that follow come from PubChem BioAssay.

This experiment in a line: probe aNog binding to arrayed compounds – biochemical, biotinylated probe, 635/667 nm fluorescence, primary screen (AID 1115).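 Note: probe is biotinylated aNog protein used at 0.15 µg/mL for 1 h at 4 C; z-score combines 667 nm fluorescence of each spot with its signal to noise.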 Particulars: small-molecule microarray, higher = more signal.
In turn, `CC(C)(C)N1CC=CC23O[C@@H]4/C=C\CCCOC(=O)C4[C@H]2C(=O)N(CCCO)[C@@H]3C1=O` (stereo partly specified) gave a composite z-score of 0.185.

Compound `Cc1ccc(S[C@]2(C(=O)NCCCN(C)C)CC(=O)N(C3Cc4ccccc4C3)[C@@H]2c2ccc(CO)cc2I)cc1` had a composite z-score of -0.291.

`CCOc1cc(C(O)C2C=CC3C(=O)N(c4ccccc4)C(=O)C3N2Nc2ccccc2F)ccc1O` (stereo unspecified) gave a composite z-score of 1.71.

The compound `Cc1ccc(F)cc1S(=O)(=O)N[C@H]1CCN(Cc2ccc(OC(C)C)cc2)C1` had a composite z-score of -0.131.

`COC(=O)C(CC#Cc1ccc2c(c1)[C@]1(C(=O)N2)[C@H](c2ccc(OCCO)cc2)N2[C@H](c3ccccc3)[C@H](c3ccccc3)OC(=O)[C@H]2[C@@H]1C(=O)N1CCCCCCC1)C(=O)OC` had a composite z-score of 2.33.

Consider `[N-]=[N+]=Nc1ccccc1C[C@]1(C(=O)N2CCOCC2)N=C(c2ccc(OCCCO)cc2)O[C@H]1c1ccccc1N=[N+]=[N-]`, for which the composite z-score was -0.626.

`O=C(NC1CC1)[C@@H]1c2ccccc2C(=O)N(Cc2ccc(OC(F)(F)F)cc2)[C@H]1c1ccc(CO)cc1` had a composite z-score of -0.399.

The compound `CN(C)CCCC[C@@H]1NC(=O)[C@H]2C[C@@H](C(=O)O)[C@@H](c3ccc(O)cc3)N2C1=O` came in with a composite z-score of 3.

Compound `CO[C@H]1O[C@H](CO)[C@@H](OC(=O)Nc2ccccc2)[C@H](OC(=O)Nc2ccccc2)[C@H]1OC(=O)Nc1ccccc1` came in with a composite z-score of -0.273.

For `[N-]=[N+]=NCc1ccccc1[C@@H]1OC(c2ccc(OCCCO)cc2)=N[C@]1(Cc1ccccc1N=[N+]=[N-])C(=O)O`, the composite z-score stood at 1.7.

On to `CC(C)=CCCC(C)=CC(O)C1C=CC2C(=O)NC(=O)C2N1Nc1ccc(Cl)cc1Cl` (stereo unspecified), for which the composite z-score was 1.5.
